The results in this text go back to PubChem BioAssay.

The structures appear in SMILES notation. Records with an inconclusive call do not appear. The source made the active and inactive calls.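 The calls were made as follows, unless noted: active = binding below the plate cutoff, the plate median minus 3 SD, with a reading above zero; inconclusive = below the plate cutoff but reading exactly zero; inactive = the rest.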

The nature of test [1]: yeast TOR pathway RPL19A-GFP modulators, primary screen, cell-based, S. cerevisiae, multiplex flow cytometry (AID 1862; in the data active = percent of DMSO control GFP below about 86%;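 also: lower values mimic rapamycin by blocking the RPL19A rise seen in DMSO cells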). The conditions noted are these: S. cerevisiae RPL19A-GFP strain, flow cytometry fluorescence, 3 h; at 10 µM; stronger effect = lower value. (Flow cytometry measures light scatter and fluorescence of single cells or particles in a stream.)
The nature of test [2]: modulators of MEP2-GFP levels in yeast, primary screen, S. cerevisiae, multiplex flow cytometry (AID 1867;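 active = GFP response, as percent of the DMSO control, above the screen-wide mean plus 3 SD, about 139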;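 also: median GFP channel fluorescence of barcode-gated MEP2-GFP cells measured by flow cytometry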). The conditions noted are these: S. cerevisiae MEP2-GFP strain, 3 h, at 10 µM, stronger effect = higher value, 100% means same as DMSO wells.
A short description of test [3]: modulators of CIT2-GFP expression in yeast, primary screen, S. cerevisiae, GFP fusion, multiplex flow cytometry (AID 1870;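 active = percent response above a set limit, the screen-wide mean plus 3 SD, cut at about 130% in these data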;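 also: barcoded CIT2-GFP strain pooled with four other GFP strains with rapamycin as positive control; median GFP fluorescence per well over plate mean of DMSO wells so 100% = DMSO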). The settings on record: 3 h, at 10 µM, stronger effect = higher value.
Test [4] can be described thus: modulators of LAP4-GFP expression in yeast, primary screen, S. cerevisiae, multiplex flow cytometry (AID 1873;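 active = GFP signal, as percent of the solvent control, above the screen mean plus 3 SD, about 149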). The settings on record: 3 h, at 10 µM, stronger effect = higher value.
Test [5] is described as follows: modulators of AGP1-GFP expression in yeast TOR pathway, primary screen, cell-based, multiplex flow cytometry, S. cerevisiae (AID 1887;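 active = GFP signal above the screen-wide mean plus 3 SD, that is over about 124.5% of the solvent control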;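 also: AGP1-GFP fusion strain of S. cerevisiae within a five-strain barcoded multiplex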). The conditions noted are these: 3 h, at 10 µM, stronger effect = higher value.
A short description of test [6]: inhibitors of CD8+ T cell-vesicle binding, pilot screen, LFA-1/ICAM-1 modulator project, MLPCN validation set, flow cytometry (AID 2523;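 active = response below a set limit, under 55% cells CD8-positive and vesicle-bound, and CD8 cells' 90th-percentile brightness under 279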;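 as to vesicle binding response: mean PE anti-B7-1 fluorescence of CD8+ cells relative to row control; 100% = QL9-loaded vesicles with DMSO vehicle in the same plate row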). The conditions noted are these: 2C mouse CD8+ T cells, at 7 µM, stronger effect = lower value; double positive events: measured here: CD8+/vesicle+ event percentage.
In test [7] the target is Integrin beta-1 (Homo sapiens) + Integrin alpha-4 (Homo sapiens) (UniProt P13612+P05556). Kind of test: inhibition of HUTS-21 binding to VLA-4, pilot screen, VLA-4 allosteric modulator project, U937 cells, HUTS-21 mAb, flow cytometry, validation set (AID 2674;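 active = inhibition above 50%, about 3 SD of the validation set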;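 also: antibody binding induced by the VLA-4 ligand LDV present at three times its Kd; 0% = LDV ligand with antibody and no compound and 100% = antibody without LDV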). The settings on record: HUTS-21 LIBS mAb binding, at 6.7 µM, stronger effect = higher value, binding induced by LDV ligand.
Chain of Integrin beta-1 (Homo sapiens) + Integrin alpha-4 (Homo sapiens) (P05556 whole entry, looked up): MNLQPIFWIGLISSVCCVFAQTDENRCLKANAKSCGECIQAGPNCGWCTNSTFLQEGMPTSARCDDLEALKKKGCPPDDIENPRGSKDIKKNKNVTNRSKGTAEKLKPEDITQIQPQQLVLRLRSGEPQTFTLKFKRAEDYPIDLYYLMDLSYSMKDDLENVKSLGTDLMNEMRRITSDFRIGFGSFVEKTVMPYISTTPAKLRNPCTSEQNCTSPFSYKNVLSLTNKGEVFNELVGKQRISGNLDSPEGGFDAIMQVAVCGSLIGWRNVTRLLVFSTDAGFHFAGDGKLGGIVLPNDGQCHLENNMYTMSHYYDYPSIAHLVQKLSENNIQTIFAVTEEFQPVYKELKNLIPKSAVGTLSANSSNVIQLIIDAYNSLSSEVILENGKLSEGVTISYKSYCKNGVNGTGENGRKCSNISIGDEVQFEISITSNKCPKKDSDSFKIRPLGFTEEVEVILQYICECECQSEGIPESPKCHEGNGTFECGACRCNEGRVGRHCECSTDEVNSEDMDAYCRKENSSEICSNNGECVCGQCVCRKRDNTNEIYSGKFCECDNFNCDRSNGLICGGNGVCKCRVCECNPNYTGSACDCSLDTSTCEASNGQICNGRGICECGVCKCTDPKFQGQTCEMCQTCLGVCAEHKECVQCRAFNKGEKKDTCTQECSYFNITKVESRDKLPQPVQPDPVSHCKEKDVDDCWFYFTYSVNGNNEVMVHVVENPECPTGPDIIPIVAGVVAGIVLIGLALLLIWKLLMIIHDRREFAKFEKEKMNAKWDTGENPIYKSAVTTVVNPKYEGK
Chain of Integrin beta-1 (Homo sapiens) + Integrin alpha-4 (Homo sapiens) (P13612 whole entry, looked up): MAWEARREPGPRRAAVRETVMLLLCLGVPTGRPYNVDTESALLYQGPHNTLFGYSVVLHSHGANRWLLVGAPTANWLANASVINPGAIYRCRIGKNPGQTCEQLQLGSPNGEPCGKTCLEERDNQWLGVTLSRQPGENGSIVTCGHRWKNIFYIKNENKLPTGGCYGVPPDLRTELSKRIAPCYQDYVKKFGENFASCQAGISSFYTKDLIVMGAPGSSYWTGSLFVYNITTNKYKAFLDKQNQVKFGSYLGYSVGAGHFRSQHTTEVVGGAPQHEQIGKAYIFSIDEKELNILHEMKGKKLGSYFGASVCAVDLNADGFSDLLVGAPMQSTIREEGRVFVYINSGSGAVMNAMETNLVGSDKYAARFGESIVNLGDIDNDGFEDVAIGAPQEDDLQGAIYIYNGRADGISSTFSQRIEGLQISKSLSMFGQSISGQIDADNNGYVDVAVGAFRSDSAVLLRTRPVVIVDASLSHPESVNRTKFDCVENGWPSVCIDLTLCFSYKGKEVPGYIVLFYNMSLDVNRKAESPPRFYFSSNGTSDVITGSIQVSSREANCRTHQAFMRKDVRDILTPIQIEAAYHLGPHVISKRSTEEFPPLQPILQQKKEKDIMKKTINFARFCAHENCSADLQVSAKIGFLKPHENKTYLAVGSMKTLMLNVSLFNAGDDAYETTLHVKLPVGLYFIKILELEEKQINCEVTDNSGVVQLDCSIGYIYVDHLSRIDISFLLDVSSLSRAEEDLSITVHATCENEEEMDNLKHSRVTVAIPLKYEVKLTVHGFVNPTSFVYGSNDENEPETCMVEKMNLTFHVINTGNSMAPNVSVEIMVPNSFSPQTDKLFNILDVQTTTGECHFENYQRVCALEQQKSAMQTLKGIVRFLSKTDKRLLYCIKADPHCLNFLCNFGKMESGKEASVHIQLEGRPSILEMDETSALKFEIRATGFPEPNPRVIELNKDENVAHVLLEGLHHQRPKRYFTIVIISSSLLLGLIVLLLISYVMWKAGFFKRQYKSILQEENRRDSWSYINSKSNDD

Test [8] in a line: superoxide lowering in aged yeast cells, pilot screen, validation compound set (AID 2706;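 active = superoxide response below 65% of plate, a cut near 3 SD across the whole screen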;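 also: yeast exposed to compound for one week at 30 degrees C before staining; 100% = mean of all compound wells on the same plate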). The conditions noted are these: S. cerevisiae aging, superoxide DHE fluorescence; at 10 µM; stronger effect = lower value.
Test [9] addresses Beta-adrenergic receptor kinase 1 (Homo sapiens) (UniProt P25098). Nature of the test: GRK2 binders displacing RNA aptamer, biochemical, validation, human GRK2, bead flow cytometry (AID 488806;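 active = aptamer binding inhibition above 30%, about 3 SD of noise from non-fluorescent compounds; inactive = inhibition at or below 30%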). The conditions noted are these: bead-bound GRK2, FAM-aptamer displacement, at 10 µM, stronger effect = higher value.
Test [10] concerns the target Beta-2 adrenergic receptor (Homo sapiens) (UniProt P07550). Kind of test: beta2AR agonists driving receptor internalization, pilot screen, cell-based, FAP fluorogen, flow cytometry, validation set (AID 504459;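 active = percent response above 42, roughly 3 SD of non-fluorescent test compounds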;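 also: agonist-driven loss of surface beta2AR via internalization measured by FAP dye flow cytometry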). The conditions noted are these: Am2.2-beta2AR cells, FAP surface receptor flow cytometry; at 10 µM; stronger effect = higher value.
The target of test [11] is AP-2 complex subunit beta (Homo sapiens) (UniProt P63010). Kind of test: inhibitors of arrestin peptide binding to AP2, pilot screen, biochemical, validation set, GST-AP2 beads, flow cytometry (AID 504541;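 active = inhibition above 54%, about 3 SD of non-fluorescent compounds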;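 also: AP2 carries R879A mutation and is captured from E. coli lysate; bead-bound FITC arrestin peptide fluorescence measuring arrestin peptide binding to AP2; 0% = DMSO wells and 100% = excess unlabeled arrestin peptide control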). The conditions noted are these: FITC arrestin peptide, at 10 µM, stronger effect = higher value, AP2 beta2 appendage fragment, R879A mutant.
Chain of AP-2 complex subunit beta (Homo sapiens) (P63010 whole entry, looked up, the tested form may be a part, one chain of several): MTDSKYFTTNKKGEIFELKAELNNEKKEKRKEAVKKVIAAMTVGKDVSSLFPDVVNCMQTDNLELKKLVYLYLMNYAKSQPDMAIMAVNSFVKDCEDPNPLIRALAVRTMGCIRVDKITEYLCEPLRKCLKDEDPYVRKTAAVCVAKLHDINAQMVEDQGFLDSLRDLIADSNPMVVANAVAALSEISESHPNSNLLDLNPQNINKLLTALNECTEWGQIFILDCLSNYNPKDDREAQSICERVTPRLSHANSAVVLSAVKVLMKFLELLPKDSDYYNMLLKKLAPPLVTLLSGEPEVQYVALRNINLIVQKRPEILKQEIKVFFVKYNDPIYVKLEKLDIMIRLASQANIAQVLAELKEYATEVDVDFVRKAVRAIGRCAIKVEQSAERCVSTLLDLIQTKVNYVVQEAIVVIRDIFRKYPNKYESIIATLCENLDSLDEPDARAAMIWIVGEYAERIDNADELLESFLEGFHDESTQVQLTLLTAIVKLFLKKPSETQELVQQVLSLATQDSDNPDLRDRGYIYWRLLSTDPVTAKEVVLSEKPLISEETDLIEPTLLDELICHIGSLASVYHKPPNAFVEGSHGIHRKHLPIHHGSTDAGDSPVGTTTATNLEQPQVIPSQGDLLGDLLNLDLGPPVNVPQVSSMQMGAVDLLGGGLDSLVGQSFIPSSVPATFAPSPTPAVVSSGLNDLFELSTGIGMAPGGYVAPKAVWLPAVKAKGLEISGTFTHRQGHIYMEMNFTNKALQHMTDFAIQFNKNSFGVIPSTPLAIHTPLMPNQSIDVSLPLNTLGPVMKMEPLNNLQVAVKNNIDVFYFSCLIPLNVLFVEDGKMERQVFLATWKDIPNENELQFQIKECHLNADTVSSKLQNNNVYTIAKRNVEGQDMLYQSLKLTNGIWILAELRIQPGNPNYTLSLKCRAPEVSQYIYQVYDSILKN
Test [12] is described as follows: yeast V-ATPase proton transport modulators, S. cerevisiae, pHLuorin, HTS validation (AID 504600; in the data active = response above about 15%;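 also: plate controls were DMSO for no effect and reference compound for full effect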). The conditions noted are these: S. cerevisiae pHLuorin cytosolic pH, at 10 µM, stronger effect = higher value.
Test [13] relates to anti-desmoglein-3 scFv antibody binding to human DSG3. Kind of test: inhibitors of anti-DSG3 scFv binding to DSG3, pilot screen, biochemical, validation compound set, bead-based, flow cytometry (AID 588368).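 Also: signal is the median channel fluorescence of bead-bound GFP antibody.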 The settings on record: Protein G beads, DSG3-Fc, scFv-GFP binding, at 10 µM, stronger effect = lower value.
Test [14] can be described thus: inhibitors of fungal efflux pumps CDR1, CDR2, MDR1, pilot screen, validation compound set, multiplex, phenotypic (AID 588506;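 active = efflux inhibition above 0.42, the validation set average plus 4 SD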;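 also: Nile Red retained in cells so higher fluorescence means more efflux inhibition; 0 = negative control wells and 1 = enniatin B 25 µM full block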). The settings on record: S. cerevisiae pump-expressing triplex, Nile Red efflux flow cytometry; at 10 µM; stronger effect = higher value; the pumps come from Candida albicans.
Test [15] deals with ATP-binding cassette sub-family B member 6 (Homo sapiens) (UniProt Q9NP58). Kind of test: ABCB6 transporter inhibitors, pilot screen, K562-ABCB6 cells, flow cytometry, validation set (AID 588550;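 active = inhibition above the screen-wide mean plus 3 SD, about 51%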;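 also: 0% = DMSO wells and 100% = benzethonium chloride 70 µM positive control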). The settings on record: K562-ABCB6 porphyrin accumulation, 1 h, at 10 µM, stronger effect = higher value.
Chain of ATP-binding cassette sub-family B member 6 (Homo sapiens) (Q9NP58 whole entry, looked up): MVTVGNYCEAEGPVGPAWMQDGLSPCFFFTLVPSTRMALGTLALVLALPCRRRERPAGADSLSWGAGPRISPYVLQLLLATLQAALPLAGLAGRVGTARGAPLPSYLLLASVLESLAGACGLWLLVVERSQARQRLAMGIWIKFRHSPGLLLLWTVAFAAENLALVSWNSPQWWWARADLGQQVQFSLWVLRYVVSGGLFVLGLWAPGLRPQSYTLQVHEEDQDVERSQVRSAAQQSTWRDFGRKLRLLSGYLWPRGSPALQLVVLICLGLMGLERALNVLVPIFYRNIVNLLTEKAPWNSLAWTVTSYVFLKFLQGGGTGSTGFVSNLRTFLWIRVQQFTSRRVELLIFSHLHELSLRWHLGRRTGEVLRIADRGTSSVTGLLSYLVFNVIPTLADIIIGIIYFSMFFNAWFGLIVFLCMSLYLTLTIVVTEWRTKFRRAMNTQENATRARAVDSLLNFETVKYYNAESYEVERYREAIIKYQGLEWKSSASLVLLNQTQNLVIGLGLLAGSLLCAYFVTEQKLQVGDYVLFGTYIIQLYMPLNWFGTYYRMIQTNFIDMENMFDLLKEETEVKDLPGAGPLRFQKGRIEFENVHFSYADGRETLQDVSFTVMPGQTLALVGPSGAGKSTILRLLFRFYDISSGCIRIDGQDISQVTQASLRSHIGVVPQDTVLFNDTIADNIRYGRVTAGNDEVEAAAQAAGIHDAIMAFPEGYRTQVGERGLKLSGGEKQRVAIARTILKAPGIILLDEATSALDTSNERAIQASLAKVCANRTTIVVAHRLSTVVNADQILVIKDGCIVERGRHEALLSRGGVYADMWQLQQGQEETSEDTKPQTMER
The nature of test [16]: promoters of myeloid differentiation in arrested cells, primary screen, cell-based, GFP/MAC1 double positive, flow cytometry, validation set (AID 588685;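 active = differentiation response of at least 50%, scaled between solvent and reference control, from cells with both markers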;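 also: compound exposure lasts four days before antibody staining and flow analysis; 0% = DMSO wells and 100% = 5 µM fulvestrant positive control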). The conditions noted are these: ER-HoxA9 marrow cells, stronger effect = higher value, normalized: vehicle 0, fulvestrant 100.

Chain of Beta-2 adrenergic receptor (Homo sapiens) (P07550 whole entry, looked up): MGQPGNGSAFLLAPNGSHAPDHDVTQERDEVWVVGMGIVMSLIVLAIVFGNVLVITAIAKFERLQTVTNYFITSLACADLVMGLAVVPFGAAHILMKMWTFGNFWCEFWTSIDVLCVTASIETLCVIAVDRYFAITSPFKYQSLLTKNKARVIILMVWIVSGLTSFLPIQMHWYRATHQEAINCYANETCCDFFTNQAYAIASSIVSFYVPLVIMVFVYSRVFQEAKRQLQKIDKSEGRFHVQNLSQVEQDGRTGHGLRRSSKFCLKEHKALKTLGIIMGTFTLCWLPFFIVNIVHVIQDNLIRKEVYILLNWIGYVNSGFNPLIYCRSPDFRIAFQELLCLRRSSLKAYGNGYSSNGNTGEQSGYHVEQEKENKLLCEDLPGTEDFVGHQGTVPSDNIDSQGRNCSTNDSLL
Chain of Beta-adrenergic receptor kinase 1 (Homo sapiens) (P25098 whole entry, looked up): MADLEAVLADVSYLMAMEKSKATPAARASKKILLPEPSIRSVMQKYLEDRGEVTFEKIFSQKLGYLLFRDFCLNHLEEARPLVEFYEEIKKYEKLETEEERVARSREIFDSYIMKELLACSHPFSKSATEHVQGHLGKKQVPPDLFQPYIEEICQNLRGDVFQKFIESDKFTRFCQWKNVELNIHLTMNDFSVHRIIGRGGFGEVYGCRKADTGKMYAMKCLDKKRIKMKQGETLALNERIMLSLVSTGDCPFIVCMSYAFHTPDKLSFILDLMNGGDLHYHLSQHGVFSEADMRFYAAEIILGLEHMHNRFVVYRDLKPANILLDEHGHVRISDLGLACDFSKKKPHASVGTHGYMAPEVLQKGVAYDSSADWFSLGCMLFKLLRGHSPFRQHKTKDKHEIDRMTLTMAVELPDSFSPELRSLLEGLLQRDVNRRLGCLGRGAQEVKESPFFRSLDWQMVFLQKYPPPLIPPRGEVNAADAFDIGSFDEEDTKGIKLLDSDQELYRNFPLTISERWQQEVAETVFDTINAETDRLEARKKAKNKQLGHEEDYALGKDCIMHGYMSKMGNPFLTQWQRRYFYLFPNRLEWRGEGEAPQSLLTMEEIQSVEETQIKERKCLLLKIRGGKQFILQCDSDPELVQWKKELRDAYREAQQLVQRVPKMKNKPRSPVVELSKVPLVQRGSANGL

For the compound `CCOc1cc2c(cc1OCC)C(c1ccccc1)N(c1ccc(C(=O)O)cc1)C(=O)C2` (stereo not given), in test [1], the percent of DMSO control GFP was 106% (inactive). Further, the GFP response vs DMSO is 109% (inactive) in [2] and 113% (inactive) in test [4]. Further, the percent response of DMSO control in [3] was 95.5% (inactive). For the same compound, in [5], the GFP response, % of DMSO was 107% (inactive). Besides, the double positive events in test [6] turned out to be 61.4%. Further, the vesicle binding response in test [6] is 151% (inactive). Besides, the inhibition is 11% (inactive) in test [7], -11.9% (inactive) in test [11] and 7% (inactive) in test [15]. Besides, the superoxide response (% of plate) in [8] is 92% (inactive). In addition, the aptamer binding inhibition in [9] is -1% (inactive). In addition, the values for the response in test [10] and in test [12] were 3.08% (inactive) and 1.91% (inactive), respectively. Moreover, the binding (% of control) in test [13] was 96.8% (inactive). Also, the efflux inhibition (fraction of control) in test [14] was -0.1 (inactive). In test [16], the differentiation response was 8.59% (inactive).

Regarding `CC(=O)N/C(=C/c1ccc2c(c1)OCO2)C(=O)NCCO`, the percent of DMSO control GFP in test [1] was 98.2% (inactive). The values for the GFP response vs DMSO in test [2] and in [4] were 106% (inactive) and 111% (inactive), respectively. Also, in [3], the percent response of DMSO control is 93.9% (inactive). Besides, in test [5], the GFP response, % of DMSO was 106% (inactive). The compound also showed a double positive events in test [6] of 61.5%. Moreover, the vesicle binding response in test [6] is 3870% (inactive). Further, the inhibition in [7] was -5.89% (inactive); in test [11], -4.62% (inactive); in [15], 2% (inactive). In addition, the superoxide response (% of plate) in [8] is 106% (inactive). Moreover, the aptamer binding inhibition in test [9] is 0% (inactive). Besides, the response was 2.49% (inactive) in [10] and 1.75% (inactive) in [12]. Also, in [13], the binding (% of control) was 97.4% (inactive). Moreover, in test [14], the efflux inhibition (fraction of control) is -0.42 (inactive). Also, the differentiation response in test [16] was -5.6% (inactive).

For the compound `CCNC(=O)c1c(N)sc2c1CCCCC2`, the percent of DMSO control GFP in test [1] is 103% (inactive). Further, the GFP response vs DMSO is 96.3% (inactive) in test [2] and 90.5% (inactive) in test [4]. In addition, the percent response of DMSO control in [3] is 101% (inactive). The GFP response, % of DMSO in test [5] was 94.9% (inactive). Further, in [6], the double positive events was found to be 63.8%. Besides, the vesicle binding response in [6] was 262% (inactive). Also, the inhibition is -27.7% (inactive) in test [7], 9.58% (inactive) in test [11] and 2% (inactive) in test [15]. In addition, the superoxide response (% of plate) in test [8] was 101% (inactive). Also, in test [9], the aptamer binding inhibition was 1% (inactive). Also, the response in test [10] was 33.6% (inactive); in [12], -1.51% (inactive). In [13], the binding (% of control) was 95.3% (inactive). Besides, in test [14], the efflux inhibition (fraction of control) was 0.12 (inactive). Also, the differentiation response in test [16] is 7.2% (inactive).

`CC(C)(C)N1NC2(CCCCC2)NC1=S`: the percent of DMSO control GFP in [1] was 99.8% (inactive). Besides, the GFP response vs DMSO was 113% (inactive) in test [2] and 80.9% (inactive) in test [4]. Moreover, the percent response of DMSO control in [3] was 118% (inactive). Besides, in test [5], the GFP response, % of DMSO was 95.2% (inactive). This compound also showed a double positive events in test [6] of 53.1%. In test [6], the vesicle binding response is 193% (inactive). Also, the inhibition in test [7] is -3.24% (inactive); in [11], -12.7% (inactive); in [15], 7% (inactive). In addition, in [8], the superoxide response (% of plate) was 125% (inactive). Besides, the aptamer binding inhibition in test [9] was -1% (inactive). The figures for the response in [10] and in test [12] were -12.5% (inactive) and 0.59% (inactive), respectively. The binding (% of control) in test [13] is 104% (inactive). The efflux inhibition (fraction of control) in test [14] was 0.27 (inactive). In test [16], the differentiation response was 1.64% (inactive).

Consider `COc1ccc2cc(C(=O)Nc3ccc(S(N)(=O)=O)cc3)sc(=O)c2c1OC`, for which, in test [1], the percent of DMSO control GFP was 93.7% (inactive). The results for the GFP response vs DMSO in test [2] and in test [4] were 110% (inactive) and 79.8% (inactive), respectively. The percent response of DMSO control in test [3] was 114% (inactive). Besides, in test [5], the GFP response, % of DMSO was 98.9% (inactive). Besides, the double positive events in test [6] was found to be 57.9%. Moreover, in [6], the vesicle binding response is 258% (inactive). For the same compound, the inhibition in test [7] was 3.55% (inactive); in [11] it was -1.93% (inactive); in test [15] it was 7% (inactive). Further, the superoxide response (% of plate) in test [8] is 101% (inactive). In addition, the aptamer binding inhibition in test [9] was -4% (inactive). Further, the response in test [10] is 19.2% (inactive); in test [12], 0.97% (inactive). For the same compound, the binding (% of control) in test [13] is 97.8% (inactive). Also, the efflux inhibition (fraction of control) in [14] was 0.19 (inactive). Also, in test [16], the differentiation response is -9.01% (inactive).

The term inhibition denotes the relative decrease from the control value, in per cent.
